Bioassay records from PubChem.
The list is not random: actives were taken first. Their share in the collection is about 3.1%.
UHRF1 binding – UHRF1 methyl-DNA binding inhibition; Q96T88; UHRF1 binding to methylated oligo, TR-FRET; inhibition, % at 4.4 µM; 0.75% of 370,000 active; AID 687016; in the data active means inhibition above about 21%;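 further: UHRF1 SRA domain binding a hemimethylated CpG hairpin DNA probe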
Neddyl block – inhibitors of human cullin neddylation; 0.58% of 360,000 active; TR-FRET cullin neddylation, biochemical; calls only at 25 µM; in the data active means inhibition above about 36%
Rin1-Abl PPI inh – blocks binding of human Rin1 to Abl | P00519+Q13671 | TR-FRET Rin1/Abl binding, biochemical | inhibition, % at 7.35 µM | 0.4% of 360,000 active; in the data active means inhibition above about 5%, passing the limit was not always enough
proKLK7 act – proKLK7 (human) activation, primary screen. P49862. purified proKLK7, EDANS-DABCYL substrate fluorescence; 100% is mature enzyme control, 0% vehicle. activation, % at 7 µM. 0.9% of 370,000 active;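 active means activation above the mean of all tested compounds plus 3 SD, computed per campaign excluding outliers beyond control limits, cut at about 13% in these data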
LEDGF integ inh – blocks HIV-1 LEDGF/p75-dependent DNA integration | TR-FRET IN-LEDGF/p75 DNA integration, Eu/Cy5 | inhibition, % at 3.7 µM | 0.64% of 370,000 active | AID 743269;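 active means inhibition above the screen-wide mean plus 3 SD, cut at about 13% in these data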;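 further: signal is the Cy5 over europium emission ratio at 671 and 618 nm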
MBD2 DNA inh – MBD2-methylated oligo binding inhibition | 0.31% of 370,000 active | Q9UBB5 | inhibition, % at 4.4 µM | TR-FRET, MBD2 binding to methylated oligonucleotide; in the data active means inhibition above about 13%
Target sequence (Q9UBB5 whole entry, looked up): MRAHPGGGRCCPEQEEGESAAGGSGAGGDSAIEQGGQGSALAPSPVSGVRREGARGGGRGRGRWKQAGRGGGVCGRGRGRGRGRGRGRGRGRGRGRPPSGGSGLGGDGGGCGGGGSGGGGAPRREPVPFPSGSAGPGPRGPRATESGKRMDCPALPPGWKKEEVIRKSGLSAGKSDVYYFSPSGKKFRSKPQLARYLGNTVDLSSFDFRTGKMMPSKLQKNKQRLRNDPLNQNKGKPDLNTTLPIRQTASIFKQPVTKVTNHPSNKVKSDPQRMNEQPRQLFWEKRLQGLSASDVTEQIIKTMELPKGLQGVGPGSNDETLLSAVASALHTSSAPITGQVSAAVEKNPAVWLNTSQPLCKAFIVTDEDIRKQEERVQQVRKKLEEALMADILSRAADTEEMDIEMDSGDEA
proKLK7 act conf – proKLK7 activation, confirmation; shares compounds with proKLK7 act; purified proKLK7, EDANS-DABCYL substrate fluorescence; scaled: vehicle 0, mature enzyme 100; activation, % at 7 µM; 68% of 3,200 active;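 active means activation, as change over the incubation, above the mean of all tested compounds plus 3 SD, cut at about 13% in these data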
EDANS-DABCYL int – optically interferes with EDANS-DABCYL signal, flagging KLK7 hits; shares compounds with proKLK7 act; EDANS-DABCYL substrate fluorescence interference, no enzyme, 4 h; solvent 0%, active enzyme control 100%; activation, % at 7 µM; 80% of 3,200 active; AID 686952;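 active means activation above the all-compound mean plus 3 SD, ignoring values outside control-based bounds, cut at about 4.8% in these data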;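 further: value is the 4 h activation minus the activation read at time zero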
K7 EDANS ctr – counter-screen for kallikrein-7 activators: EDANS-DABCYL interference, dose response; AID 720493; shares compounds with proKLK7 act; 20% of 250 active; EDANS-DABCYL peptide fluorescence interference, no enzyme; EC50, µM;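 active means compounds that raise the fluorescence signal in this interference counterscreen, with EC50 at or below 10 µM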;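 further: intact quenched peptide substrate alone read at 355 nm excitation and 520 nm emission; signal is fluorescence gain from T0 to T4 after four hours at room temperature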
Each line names hits and unclear results; the compound was inactive in the other large screens (follow-up assays come after a bar, where shown).

COc1ccc(OC)c(C2NC(=O)NC(C)=C2C(=O)OC2CCCCC2)c1 (configuration not stated)	proKLK7 act 18.6 | proKLK7 act conf inactive | EDANS-DABCYL int inactive
O=C(N1CCCC1)n1ncc(-c2ccc(-c3ccccc3)cc2)n1	none (no result: Neddyl block, Rin1-Abl PPI inh, proKLK7 act)
CC(C)c1ccc(/C=N/n2cnnc2)cc1	none
COc1ccc2ccccc2c1/C=N/NC(=O)c1nnn(-c2nonc2N)c1C(C)C	proKLK7 act 40 | proKLK7 act conf inactive | EDANS-DABCYL int inactive
C[C@@H]1OC(c2ccccc2)N(C)[C@H]2C[C@H]3c4[nH]c5cccc(-c6ccccc6)c5c4CCN3C[C@@H]12 (some centres not stated)	none (no result: Neddyl block, Rin1-Abl PPI inh)
COc1ccc(CCNC(=O)CN2c3cccc4cccc(c34)S2(=O)=O)cc1	none
O=C(NCc1ccccc1)OCCN1C(=O)CCC12CCC(c1ccccc1)CC2 (configuration not stated)	none (no result: Neddyl block, Rin1-Abl PPI inh)
O=C(Cc1ccc(NC2=NC3CS(=O)(=O)CC3S2)cc1)NCc1ccc(Cl)cc1 (configuration not stated)	none
CCN(CC)CCCNc1oc(/C=C/c2ccccc2)nc1C#N	proKLK7 act 104 (not shown: Neddyl block) | proKLK7 act conf 28 | EDANS-DABCYL int 18 | K7 EDANS ctr inactive
COc1cccc(CNS(=O)(=O)c2cc3c(cc2Br)CC(C)N3C(C)=O)c1 (configuration not stated)	none (no result: Neddyl block, Rin1-Abl PPI inh)
CCCNC(=O)C1(C)CCN(Cc2cc(-c3ccccc3)on2)C1 (configuration not stated)	none
N=c1c(C(=O)NC2CCCCC2)cc2c(=O)n3ccccc3nc2n1CC1CCCO1 (configuration not stated)	proKLK7 act 53 (not shown: Neddyl block) | proKLK7 act conf inactive | EDANS-DABCYL int 21
N=c1c(C(=O)NC2CCCC2)cc2c(=O)n3ccccc3nc2n1CC1CCCO1 (configuration not stated)	proKLK7 act 105 (not shown: Neddyl block) | proKLK7 act conf 33 | EDANS-DABCYL int 25 | K7 EDANS ctr inactive
CCOc1ccc(S(=O)(=O)N2CCN(CN3C(=O)CC4(CCCC4)C3=O)CC2)cc1	none
O=C(NC1CCCCCC1)c1cc2c(=O)n3ccccc3nc2s1	proKLK7 act 25 (not shown: Neddyl block) | proKLK7 act conf 16 | EDANS-DABCYL int 7.9 | K7 EDANS ctr inactive
Cc1ccc(-c2cc(C(=O)OCC(=O)N(C)C3CCS(=O)(=O)C3)c3ccccc3n2)o1 (configuration not stated)	proKLK7 act 134.9 | proKLK7 act conf 14.5 | EDANS-DABCYL int 11.4 | K7 EDANS ctr 6.97
COCCCn1c(=N)c(C(N)=S)cc2c(=O)n3cccc(C)c3nc21	proKLK7 act 35.4 (not shown: Neddyl block) | proKLK7 act conf 21.4 | EDANS-DABCYL int 24.3
CN[C@H]1C[C@H]2c3[nH]c4cccc(-c5cccc(C)c5)c4c3CCN2C(=O)[C@H]1[C@H](C)O	none (no result: Neddyl block, Rin1-Abl PPI inh)
NC(=O)c1ccccc1NC(=O)c1ccc2ccccc2c1	proKLK7 act 15 | proKLK7 act conf inactive | EDANS-DABCYL int inactive
CN1C(=O)c2ccccc2N(C)C1c1ccc(F)cc1 (configuration not stated)	proKLK7 act 19 (not shown: Neddyl block) | proKLK7 act conf 27 | EDANS-DABCYL int 14 | K7 EDANS ctr inactive
CCc1cc2c3c(c(=O)oc2cc1O)CCCC3	proKLK7 act 54 (not shown: Neddyl block) | proKLK7 act conf 62 | EDANS-DABCYL int 66
NC(=O)c1c(N)[nH]c(C(=O)c2ccccc2)c1-c1cccc2ccccc12	none (no result: Neddyl block, Rin1-Abl PPI inh, proKLK7 act)
Cc1cccc(-n2ncc3c2CCCC3NC(=O)C2CCOCC2)c1C (configuration not stated)	none
Cc1ccccc1NC(=O)COc1ccccc1C	none
COc1ccc(-c2cc(C(=O)N/N=C/c3cccnc3)c3cc(C)cc(C)c3n2)cc1	proKLK7 act 112 (not shown: Neddyl block) | proKLK7 act conf inactive | EDANS-DABCYL int inactive
CN(Cc1ccccc1F)Cc1cc(=O)oc2cc(O)c(Cl)cc12	proKLK7 act 60 (not shown: Neddyl block) | proKLK7 act conf 68 | EDANS-DABCYL int 61
CN1C(=O)c2ccccc2N(C)C1c1ccc2c(c1)OCO2 (configuration not stated)	proKLK7 act 19 (not shown: Neddyl block) | proKLK7 act conf 22 | EDANS-DABCYL int 18 | K7 EDANS ctr inactive
COC(=O)[C@H](C(C)C)N(CCc1cn(Cc2ccc(C)cc2)nn1)S(=O)(=O)c1ccc(F)cc1Br	none (no result: Neddyl block, Rin1-Abl PPI inh)
CCCc1cc(=O)[nH]c(SCC(=O)Nc2cc(C)on2)n1	none
CC1(C)C(=O)OC(c2cccn2-c2ccc([N+](=O)[O-])cc2)C2(CCCCC2)C1=O (configuration not stated)	none
